Source: PubChem
An excerpt weighted towards active compounds, which were near 3.4% of everything screened.
TEAD-YAP inh = TEAD-YAP interaction inhibition; HEK-TIYL cells, TEAD-Gal4/YAP UAS-luciferase luminescence; inhibition, % at 9.12 µM; hit rate 1.4% among 640,000; AID 1259422; in the data active = inhibition above about 32%
MITF inh = inhibitors of human MITF; AID 1259374; AlphaScreen MITF homodimerization, bead proximity signal; inhibition, % at 2.6 µM; O75030; hit rate 0.91% among 650,000; in the data active = inhibition above about 50%
GPR151 activ = activators of human GPR151 | Q8TDV0 | PathHunter beta-arrestin GPR151 cells, luminescence | activation, % at 11.2 µM | hit rate 1% among 650,000 | AID 1508602; in the data active = activation above about 4.9%
FBW7 activator = human FBW7 E3 ligase activation, primary screen; Q969H0; AlphaScreen FBW7–phospho-cyclin E peptide binding, activator screen; normalized activity (activation), % at 26.1 µM; hit rate 0.13% among 650,000; in the data active = normalized activity above about 1.9%;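 also: purified mutant Fbw7 with reduced substrate affinity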
Target sequence (Q969H0 whole entry, looked up): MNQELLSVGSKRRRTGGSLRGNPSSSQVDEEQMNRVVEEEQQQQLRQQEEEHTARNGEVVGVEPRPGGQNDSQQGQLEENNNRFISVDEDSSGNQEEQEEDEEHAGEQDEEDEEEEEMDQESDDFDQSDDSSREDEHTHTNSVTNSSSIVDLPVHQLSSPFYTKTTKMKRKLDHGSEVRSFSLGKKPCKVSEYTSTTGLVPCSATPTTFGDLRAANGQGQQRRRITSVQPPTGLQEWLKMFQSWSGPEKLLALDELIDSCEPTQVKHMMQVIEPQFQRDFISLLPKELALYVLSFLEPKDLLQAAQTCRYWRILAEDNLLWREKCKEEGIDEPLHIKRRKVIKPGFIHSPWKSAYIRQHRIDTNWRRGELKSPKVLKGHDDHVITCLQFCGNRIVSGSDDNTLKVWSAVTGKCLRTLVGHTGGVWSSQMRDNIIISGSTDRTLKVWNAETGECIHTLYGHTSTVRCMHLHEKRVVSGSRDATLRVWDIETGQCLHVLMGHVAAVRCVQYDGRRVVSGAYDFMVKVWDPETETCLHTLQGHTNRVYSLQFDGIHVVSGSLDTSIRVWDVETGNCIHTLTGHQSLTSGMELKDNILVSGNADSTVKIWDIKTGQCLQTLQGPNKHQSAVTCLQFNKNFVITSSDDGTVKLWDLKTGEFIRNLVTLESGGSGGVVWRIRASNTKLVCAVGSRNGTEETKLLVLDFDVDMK
Large screens that a line does not name were inactive; ! = a repeat was not active.

O=C(COc1cccc2ccc(N3CCOCC3)nc12)Nc1cccc(F)c1	TEAD-YAP inh 34
COc1ccc(N(CC(=O)Nc2cccc(Cl)c2C)S(C)(=O)=O)cc1OC	none
COc1ccccc1/C=C/c1nn2c(Cn3cnc4ccccc43)nnc2s1	TEAD-YAP inh 48
O=C(NC1CC1)c1ccc(-c2nc(NCCO)c3ncn(-c4ccsc4)c3n2)cc1	TEAD-YAP inh 55
COc1ccc(C=O)cc1OC(=O)c1ccccc1Cl	none
COc1cc(C(=O)N2CCN(CC3CC=CCC3)CC2)cc(OC)c1OC (stereo not given)	none
COc1ccc(N2C(=O)C3CCCN3C2c2cc(OC)ccc2OC)cc1 (stereo not given)	none
COCCNC(=O)CCCn1ncn2c(cc3occc32)c1=O	none
CN(C)/N=C/C=C1\CC/C(=C\c2ccco2)C1=O	MITF inh 55
NC(=O)c1c(NC(=O)CN(C(=O)c2ccccc2)C2CCCC2)sc2c1CCCC2	none
Clc1ccc2nc(C3CCN(Cc4nnnn4Cc4cccs4)CC3)[nH]c2c1	TEAD-YAP inh 36
CCC(=O)Nc1nc(C)c(-c2csc(Nc3cc(OC)ccc3OC)n2)s1	none
O=C(C1CCN(S(=O)(=O)c2ccc(F)cc2)CC1)N1CCCCC1	none
O=C(CCl)N1CCN(c2ccc([N+](=O)[O-])cc2)CC1	TEAD-YAP inh 34
COc1ccc(-c2nc(N3CCN(C)CC3)[nH]c(=O)c2C#N)cc1	none
O=C(N/N=C/c1cc(Br)c(O)c(Br)c1O)c1ccccn1	none
COc1ccc(-c2cc3nc4c(c(NCc5cccnc5)n3n2)CCC4)cc1OC	TEAD-YAP inh 36
Cc1ccc(OCC(=O)Nc2cccc(O)c2)cc1C	none
Cc1ccc(C#N)c(SCC(=O)Nc2ccccc2C(=O)O)n1	TEAD-YAP inh 33.3
CC(=O)c1ccc(NC(=O)c2noc3c2CCC3)cc1	TEAD-YAP inh 80
COc1ccc(OC)c(/C=C2/SC(=Nc3ccc(C)cc3)NC2=O)c1	TEAD-YAP inh 51
CC(=O)NCC1CCCN(c2nc3nonc3nc2N2CCCCCC2)C1 (stereo not given)	none
CCOc1ccc(-n2c(-c3ccccc3)csc2=NC(C)=O)cc1	none
c1cc(-c2cncc(N3CCOCC3)c2)nc(Nc2ccc(OCCN3CCOCC3)cc2)n1	TEAD-YAP inh 77.5
Nc1ncc(N=Nc2cc(C(=O)O)cc(C(=O)O)c2)s1	MITF inh 61.0
COc1cc(-c2nc3cnccn3c2NC2CCCCC2)cc(OC)c1OC	TEAD-YAP inh 38
COc1ccc(-c2csc(NC(=O)c3ccccc3NS(=O)(=O)c3ccc(C)cc3)n2)cc1	TEAD-YAP inh 38
CC(C)(C)c1ccc(C(=O)N2CCc3ccccc3C2)cc1	none
CCOC(=O)CN1CCN(c2ccc(-c3ccccc3C=O)cn2)CC1	none
CN(C)CCNC(=O)c1cn(Cc2ccc(F)cc2)nn1	none
Cc1ccc(C(=O)COC(=O)c2ccccc2[N+](=O)[O-])cc1C	TEAD-YAP inh 49.4
O=C(NC1CCCCC1)c1ccc([N+](=O)[O-])cc1Cl	TEAD-YAP inh 40
O=C(Nc1noc2ccccc12)c1ccccc1	TEAD-YAP inh 51
COC(=O)c1cccc(NC(=O)COc2ccc(C(C)C)c(C)c2)c1	none
COC(=O)c1cn[nH]c1NC(=S)Nc1ccc(C)cc1C	TEAD-YAP inh 79.9
Cc1cc(NC(=O)CN2CCOCC2)c2ccccc2n1	none
COC(=O)CC(NC(=O)c1ccccc1)c1ccccc1 (stereo not given)	none
CN(C)c1cccc(Nc2nc(NCc3ccccc3)c3[nH]cnc3n2)c1	FBW7 activator 2.4
Cc1ccc(-n2cc(/C=C3/C(=O)NC(=O)N(Cc4ccco4)C3=O)cn2)cc1	MITF inh 73
N#Cc1ccc(-c2ccc(OC3CCNCC3)cc2)cc1	none
COc1ccc(-c2nnc(/C=C/c3cccs3)o2)cc1	TEAD-YAP inh 72
COc1cc(OCC(=O)O)cc(OC)c1OC	none
Cc1cc(C(=O)N2CCCC(C(=O)Nc3cccc(-c4ccc(F)cc4)c3)C2)n(C)n1 (stereo not given)	TEAD-YAP inh 45
CCCNc1cc(N2CCCC2CO)ncn1 (stereo not given)	none
CC(=O)c1ccc(NC(=O)Cn2c(-c3nonc3N)nc3ccccc32)cc1	none
Cc1ccc(NC(=O)Nc2cc(C)ccn2)cc1	none
